Test results as given in the supplement of paper PMC10681739.

Experiments:
[1] = target: T1, ETS1 (UniProt P14921); test: ETS1 binding intensity (PBM fluorescence), ETS1 alone (arbitrary fluorescence units); higher = stronger binding; conditions: ETS1 concentration 1 nM; RUNX1 concentration 0 nM
T1 sequence: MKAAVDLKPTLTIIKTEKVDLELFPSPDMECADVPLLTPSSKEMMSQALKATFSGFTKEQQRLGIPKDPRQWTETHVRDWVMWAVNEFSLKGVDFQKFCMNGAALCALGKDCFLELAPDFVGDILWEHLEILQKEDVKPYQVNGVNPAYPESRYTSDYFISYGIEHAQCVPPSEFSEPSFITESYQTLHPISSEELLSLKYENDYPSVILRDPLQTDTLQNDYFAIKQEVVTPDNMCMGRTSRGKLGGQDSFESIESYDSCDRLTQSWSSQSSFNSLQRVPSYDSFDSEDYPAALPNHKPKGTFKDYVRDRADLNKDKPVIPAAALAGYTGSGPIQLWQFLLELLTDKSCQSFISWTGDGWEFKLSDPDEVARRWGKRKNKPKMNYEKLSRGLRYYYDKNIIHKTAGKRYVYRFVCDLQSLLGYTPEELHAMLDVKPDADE

[2] = target: RUNX1 (UniProt Q01196); test: RUNX1 binding intensity (PBM fluorescence), RUNX1 alone (arbitrary fluorescence units); higher = stronger binding; conditions: RUNX1 concentration 2 nM; ETS1 concentration 0 nM
Chain of RUNX1 (Q01196 whole entry): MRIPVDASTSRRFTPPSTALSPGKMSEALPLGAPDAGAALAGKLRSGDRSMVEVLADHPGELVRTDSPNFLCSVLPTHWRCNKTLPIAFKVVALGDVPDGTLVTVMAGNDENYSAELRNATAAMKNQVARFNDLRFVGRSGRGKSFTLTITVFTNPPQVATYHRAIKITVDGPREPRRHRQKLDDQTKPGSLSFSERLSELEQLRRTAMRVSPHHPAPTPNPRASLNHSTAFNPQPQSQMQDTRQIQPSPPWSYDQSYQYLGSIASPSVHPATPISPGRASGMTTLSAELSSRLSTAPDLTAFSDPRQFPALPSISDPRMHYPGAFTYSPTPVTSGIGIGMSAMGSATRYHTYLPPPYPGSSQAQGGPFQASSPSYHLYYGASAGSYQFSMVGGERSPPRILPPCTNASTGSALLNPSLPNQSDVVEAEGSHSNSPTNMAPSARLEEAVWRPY
Description: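 Cooperative gcPBM on 36-bp genomic probes with neighbouring ETS1 and RUNX1 sites. Recombinant human RUNX1 (2 nM) was incubated alone or with ETS1 (25 nM) and detected with anti-RUNX1 antibody plus Alexa488 secondary. Values are medians over 4 replicate spots; the RUNX1+ETS1 data were normalised to the RUNX1-only data. The probes sit in constant array flanks that are not printed.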

[3] = target: T1, ETS1; test: ETS1 binding intensity (PBM fluorescence) in presence of RUNX1, normalised to ETS1-only experiment (arbitrary fluorescence units); higher = stronger binding; conditions: ETS1 concentration 1 nM; RUNX1 concentration 25 nM
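Throughout, for RUNX1 binding intensity (PBM fluorescence), RUNX1 alone: Full-length recombinant human RUNX1 bound to double-stranded 36-bp genomic probes on a high-density microarray, scored as Alexa488 fluorescence per spot via anti-RUNX1 antibody, median of four replicate spots.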

Sequence	ETS1 binding intensity [1]	RUNX1 binding intensity [2]	ETS1 binding intensity [3]
CCCACCCTCGCCGGAAGCCGAGCGGTTTCTACATCA	2120	1110	3600
CCAGCCCAGGAAACAAGGAACCCCAAAGCCACAGGA	392	828	579
GGGGAAAGGAAGAGGAAACCGCGAGTGCAAAGGCCC	679	1140	1580
CCTCTGAGGCAGGAAGCTGCGGTGAAGTCTGAAGTT	3300	871	11800
CTGTCCGCGACATCCGGGACCTGCGGGACCGCCGAT	1250	765	1470
CACGGAGCCACTTCCGGCGGCTGTGGGCGCAAAACC	3620	752	4210
TCTAGTAAAAGAGGAAGTTCTTAACCACATTTCCAT	2100	1020	9250
CCTCAAAACCCGGAAACGCCTTGCGGGGCAGTGTGG	3330	789	4480
GGTGGCCGCCGGAAGTGTGACCGCGGGAGGGGAGTG	7650	743	25500
CTTACAGTCACAACAGGATGTGGTTTGACATTTACT	6780	869	32800
GGGGACCGGAAAGGGAGGGGTGGGCCGCAGGCGCCG	786	766	680
ACCCCAAGCCCAGGATGTGGTTTGGCCACTATTGAG	727	859	4450
ACTCCTCCCGCTTCCGCTGCCGCAGCCGGTCGTAAC	1280	1310	1680
GCGCCGGTGACGGAAGTGCGGTGTTGAGCGCCGGCG	2430	758	3070
GCGATCGGAGCGGAAGTGGAGCTACCGCCACCGCCG	7540	819	8910
TGGTTCCACCGACCGGAAGGGCCACAAGGATCCCCG	5280	659	5560
ATTTCCATTTCCGGACTCTTCTCCTGCCCGCAGGGC	2270	1220	3560
GCAGCCCAGCTTCCTGCAGACCAAAACCACAAGCAG	542	1390	2540
GCACAGGCCGGAAGGAAAAGGGTTGTGGGGCTCATT	1290	814	1180
ACTAGAAGCGGAAGTAGTTGTGGGCGCCTTTGCAAC	5720	662	7470
AGCTTGACGAAGGCTTCCTGTGGTTTGGGTTGATGT	486	–	964

Sequence	ETS1 binding intensity [1]	RUNX1 binding intensity [2]	ETS1 binding intensity [3]
GAAGTGATGTTAGACGGATGTGGGTGGTGCCTCCGG	1620	–	2790
ACTTACTTCCCGACGTCACAGCCTCCGACACCACAG	471	–	423
CTCTGAAGGAAGTGATGTTAGACGGCTGTGGGTGGT	545	–	785
CACCTGCCTTGCTTCCTGCGGTGCAACCAGCGGGAG	444	–	520
CCAACACGGATACAAAAAATATCTCTCTACCACACT	476	–	531
AGTTGCTAAGGAAATGACTGCCCGCAGCGCCTGGCC	423	–	929
GCCGCGCGGAAGCCTCCGCCCTGTGGTTTTGGAGCC	368	–	993
CAGAGGCCCGGCCTCTTCCGCCACAACTCCGGCCCG	492	–	356
CAGATTTCCGGCTTCTGAGGAGCTGCCCTACCACAG	530	–	398
AACAGCTTTTGTCCAGGATGTGGCTTCATAGCCTTG	1650	–	2340
AGGAGTGACGAGGCGGACGTGCGGGGGCGGGGGTGT	461	–	458
CTGGGGCTGAGGGAGGGATGTGGTGGGGCCCAGGCT	411	–	521
GAACACGGAAACACTGAGCTTTTACTTTGACCACAC	572	–	440
GATACTCTTCCTGTCATCCCATCCCCACAGCCTTAG	503	–	501
GCTGTTTCCTGCTGATAAAAACACCCCACAACTTCA	449	–	510
ATAGTCACCGTTCCGGCCCTCCTCCACCGCACTTCT	445	–	578
GCTTACGTCACGTCCGGCGCCTGCGGCCCACCCCTC	592	–	506
GCAGCCAGGGTAGGAAGTGGTAAGACCTCCCTGTGA	893	–	1230
TACTTAGAGGAAATGTGGCCTGTGGTCTTGTCTCAC	617	–	977
TTTGCACACATCCTGGCCTCCGCCTGACCACCTCCT	483	–	586
GGCAGGAGCTTCCGGCTCAGCCCTGCGGCCTGTGCC	498	–	768

Sequence	ETS1 binding intensity [1]	RUNX1 binding intensity [2]	ETS1 binding intensity [3]
CATCAAAAACAGAGGAAGCCACAGCAAATTGCTGCC	523	–	418
GGCAGGCAGCAGAGGAAACCACCCCCACCCACTCCC	1420	–	1640
ACTTCCAGGAAGCCCCATAGTCCAGAAACCCACACA	493	–	402
CCTGTTCCGGGCTCCGTACACCCAGGCCCGCAGCTG	550	–	494
TACCACTGAAAGGATGTGCGGGTAGAAATGAGCAAT	830	–	938
GGAGCAACCGGCCGGATACCGCCACAGCCCTGGCAG	1720	–	1400
TAGTCCGCTACAGGAAGGTGGTCATCCTCGGATACC	1110	–	1170
TGGTCCACCCGGCGGAACTCGCGGTCCCGGCAGGCA	520	–	397
AACCAAGAGGATTTCCTGCCCACACACTCAGCGTCT	870	–	751
TTTTCCCACTTCCTAGGTTGTGGTGGGGATTACACA	475	–	571
AGGGAAGCGGCGGCGGAAGCCCCGCAGGAGGCCGGC	806	–	932
CCCGGTGCACCGGATCCGACCACACCCTGGGTGGGC	525	–	400
CTTACAGATAAGGAAACTGAGGTTAAAATGTAGGGG	681	–	656
GGCCTTCTGCCTACATCCTGCGGCGCCCGCGACCCG	679	–	593
ACCAGGATGTAGTTTAGCTTAGGGGTGGTTATATCG	603	–	494
TTACTTCTCAGGAAGCGCTGTGGGGCTGGGGTTGCT	676	–	513
TGCCGTTTCCGGGTCACCCAGGCAGCTTGTGGCGGC	528	–	478
CTGCGCTTCCGCTTCACCCGGAGTACAGCGGTCCTG	842	–	713
GTGGCTTCCTGCCATTGACAATTGCGGGATGGCTTT	529	–	542
TCTACATCCTGCAGTTCTCCATTGTGGCCATTAGGT	443	–	319
CTGTCAGGATGTTGGCTTGTGAGCCCACAATCCTCT	413	–	451
